Experimental findings from PubChem BioAssay AID1259370 (Center for Chemical Genomics, University of Michigan, 2018) are described below.

Out of some 94,000 compounds screened, about 680 (0.72%) were called active. The entries come from a sample that favours actives as a whole. Unmarked numbers belong to inactive results. No stated cut-off is given here; in the data, active means z-score above about 3.2; inactive means the rest.

The target in this assay is M-phase inducer phosphatase 2 (Homo sapiens) + Cyclin-dependent kinase 2 (Homo sapiens) + Cyclin-A2 (Homo sapiens) (UniProt P30305+P24941+P20248). Description: primary biochemical HTRF screen for blockers of M-phase inducer phosphatase 2 binding to CDK2/cyclin A (AID 1259370). Particulars: HTRF CDC25B-CDK2/CyclinA binding, anti-His/anti-Flag; active compounds read high. (TR-FRET usually uses a lanthanide donor and a delayed reading to cut background.)
On to `CCN1CCCC1CNC(=O)c1nnc(CS(=O)(=O)c2ccccc2)o1` (stereo not given), for which the z-score was 7.59 (active). For the compound `CCOc1ccc(OCCSc2nc3ccccc3n2CC(=O)O)cc1`, the z-score was -2.11.

On to `Cc1ccc(CC2CC(=O)N(c3nc(C)cc(C)n3)C2=O)cc1` (stereo not given), for which the z-score was -0.93. The result for `O=C(C(=O)N1CCc2ccccc2C1)c1c[nH]c2ccccc12` reads 10.4 (active). With `Cc1ccc(Cn2c(=O)c(C#N)cc3c(=O)n4ccccc4nc32)cc1` the figure was -2.86. As to `Cn1c(=O)n(C)c2cc(CNC3CCCCC3)ccc21`, the z-score was -1.66. The result for `O=C(/C=C/c1ccc(-c2ccccc2[N+](=O)[O-])o1)Nc1cc(Cl)c(Cl)cc1Cl` reads 3.71 (active); that for `CCOC(=O)Cc1nnc2c(Nc3cccc(Br)c3)nc3nonc3n12`, -0.4. The result for `O=C(NCCN1CCOCC1)c1nnc(CS(=O)(=O)c2ccccc2)o1` reads -1.86; that for `CCOC(=O)c1c(NC(=O)Nc2cccc(Cl)c2)sc2c1CCCC2`, -0.86; that for `CCOC(=O)c1c(N)sc2c1CCN(C(C)=O)C2`, -2.08. With `Cc1nc2sc(C(c3cccc(Cl)c3)N3CCN(c4ccccc4)CC3)c(O)n2n1` (stereo not given) the figure was -0.28; with `CC12CC3(C)CC(C)(C1)CC(C(=O)NC(C)(C)CO)(C2)C3`, -1.12; with `Cc1ccccc1-c1noc(-c2ccc(F)cc2)n1`, -0.49.

Turning to `O=C(OCC1CCCO1)c1c(-c2ccccc2)c(-c2ccccc2)n[nH]c1=O` (stereo not given), the z-score was -1.18.

For the compound `CC(C)CC(=O)Nc1ccc2nsnc2c1`, the z-score is -1.58. The result for `CC(C)CCNC(=O)C1CCC(CNc2c(N3CCC(C)CC3)c(=O)c2=O)CC1` (stereo not given) reads -0.9. The result for `Cn1c(C(=O)N2CCC(C(=O)N3CCN(c4ccccc4)CC3)CC2)cc2sccc21` reads -0.7; that for `Fc1ccc(C(Nc2ccccc2)c2nnc(-c3ccccc3)o2)cc1` (stereo not given), 0.64. The result for `Cc1cccn2c(=O)c3cc(C(=O)NCc4cccs4)n(C)c3nc12` reads -2.17; that for `CC1CCCC(NC(=O)c2cc3c(s2)-c2ccccc2OC3)C1C` (stereo not given), -0.62; that for `COc1ccc(S(=O)(=O)NC(C)c2nc(-c3ccc(C)cc3)no2)cc1` (stereo not given), -1.34. With `Cc1ccc(S(=O)(=O)c2nc(S(C)(=O)=O)sc2N2CCN(CCO)CC2)cc1`, the z-score is -2. With `C=CCOc1cccc(C2c3c(oc4ccc(Cl)cc4c3=O)C(=O)N2CCCN2CCOCC2)c1` (stereo not given) the figure was -1.86; with `COc1cccc(CC2C(=O)Nc3ccccc32)c1OC` (stereo not given), -0.98; with `CCN(CC)S(=O)(=O)c1nnc(NC(=O)C(C)C)s1`, -1.69. The result for `CCOC(=O)N1CCC(C(N)=O)CC1` reads -0.86; that for `CCOCCOC(=O)C1=C(C)NC2=C(C(=O)CCC2)C1c1ccc(OC(C)=O)cc1` (stereo not given), -0.12. Regarding `COc1ccc(C(=O)Oc2ccc3c(C)cc(=O)oc3c2C(C)=O)cc1OC`, the z-score is 4.76. The result for `CSc1nc(N/C=C(\C#N)C(=O)c2cccs2)n2nc(C)cc2n1` reads -0.94. With `Cc1ccccc1-c1noc(CSc2nnc(-c3ccncc3)n2-c2ccccc2)n1` the figure was -0.18.

As to `CCOC(=O)C1=C(C)NC2=C(C(=O)c3ccccc32)C1c1cccc(F)c1` (stereo not given), the z-score is -1.68. The result for `CCOc1ccc(C2CC(=O)Nc3nc(SC)[nH]c(=O)c32)cc1OC` (stereo not given) reads -2.13; that for `Cc1cc(C)cc(Nc2nccc(=O)[nH]2)c1`, -2.01. The result for `COc1ccc(OC)c(C2CC(=O)N3CN(c4ccccc4OC)CSC3=C2C#N)c1` (stereo not given) reads 3.41 (active); that for `Cc1c(C)c2cc3c4c(oc3c(C)c2oc1=O)CCCC4`, 0.16. The result for `Cn1c(=O)c2c(ncn2CC(=O)NCC2CCCO2)n(C)c1=O` (stereo not given) reads -1.02. In the case of `Cc1cc(C(=O)O)c2cc(Br)ccc2n1`, the z-score is -1.02. The result for `O=C1c2ccc3c4c(ccc(c24)C(=O)N1c1ccccc1)C(=O)N(c1ccccc1)C3=O` reads -2.52.

As for `CN1C(=O)c2ccccc2C(C(=O)Nc2ccc3c(c2)OCO3)C1c1cn(C)c2ccccc12` (stereo not given), the z-score was -2.4. As to `O=c1c2cccnc2n(Cc2ccc(F)cc2)c(=O)n1Cc1ccco1`, the z-score was 0.9. As for `CCN(CC)c1nc2c(s1)C(=O)NCC(C)(C)C2`, the z-score was -0.63. The result for `CN(Cc1ccccc1)c1oc(-c2ccc(COc3ccccc3)o2)nc1C#N` reads 1.1.

In the case of `O=C1c2ccccc2C(Nc2ccc3c(c2)OCCO3)N1c1ccc(Cl)cc1` (stereo not given), the z-score is 1.04. The result for `CCCCCCn1c(C2CCCO2)nc2ccccc21` (stereo not given) reads -2.17; that for `COc1cccc(CNCc2ccc3c(c2)OCO3)c1`, 2.98. The result for `CCOc1ccc(N2CSC3=C(C#N)C(c4ccc(SC)cc4)CC(=O)N3C2)cc1` (stereo not given) reads 6.74 (active); that for `COc1cc(C2CC(=O)Nc3c2cc(Br)c2ccccc32)ccc1O` (stereo not given), -0.73; that for `COc1cc(C2CC(=O)N3CN(c4ccccc4)CSC3=C2C#N)ccc1O` (stereo not given), 0.52. With `Cc1nc(N2CCCCC2)cc(N2CCN(S(=O)(=O)c3ccc(F)cc3)CC2)n1` the figure was -1.52; with `CC(C)c1ccc(C2c3c([nH][nH]c3=O)CC(C)(O)C2C(=O)OCc2ccccc2)cc1` (stereo not given), -1.98. For the compound `COc1ccc(N2CSC3=C(C#N)C(c4cccc(Br)c4)CC(=O)N3C2)cc1` (stereo not given), the z-score was 4.67 (active). On to `COC(=O)C1=C(C)NC2=C(C(=O)c3ccccc32)C1c1ccc(OC)cc1` (stereo not given), for which the z-score is 1.16. With `Cc1c(C=O)c(=O)oc2c3c4c(cc12)CCCN4CCC3` the figure was 16.4 (active). On to `C=CCOc1ccc(C2C3=C(CCCC3=O)NC3=C2C(=O)CCC3)cc1`, for which the z-score is 15.9 (active). With `COCCOC(=O)C1=C(C)Nc2nc3ccccc3n2C1c1cccc(F)c1` (stereo not given) the figure was -1.51; with `CCOC(=O)C1=C(C)NC2=C(C(=O)c3ccccc32)C1c1ccc(OC(=O)c2ccccc2)cc1` (stereo not given), 11.9 (active); with `COc1ccc(C(=O)CC2(O)C(=O)N(C(C)C)c3ccccc32)c(OC)c1` (stereo not given), -1. With `CC1=C(C(=O)OCC2CCCO2)C(c2cccc(Cl)c2)C2=C(CC(c3cccs3)CC2=O)N1` (stereo not given) the figure was -0.95; with `COc1ccc(-n2cnc3cc(NCc4ccco4)ccc32)cc1`, -1.6.

Turning to `COc1ccc(C2=NS(=O)(=O)N(C)C(C(=O)N3CCN(C(=O)c4ccco4)CC3)=C2)cc1`, the z-score is -0.02.

For `CNC(=O)c1c(NC(=O)c2cc(=O)c3ccccc3o2)sc2c1CCCC2`, the z-score was -0.57.

For `ONC(=Nc1ccc2c(c1)OCO2)C(=Nc1ccc2c(c1)OCO2)NO`, the z-score is 20.3 (active). With `CC1=C(C(N)=O)C(c2cccc(O)c2)n2nc(SCc3ccccc3F)nc2N1` (stereo not given) the figure was -0.38. With `O=C(CSc1ccc(-c2cccs2)nn1)N1CCCc2ccccc21` the figure was -0.97; with `O=C(COc1ccc(Cl)cc1)Oc1ccc2ccccc2c1`, -1.03. `O=C1CC(c2ccccc2)Sc2nc(-c3ccccc3)nn21` (stereo not given): the z-score is -0.15. With `O=C(O)c1ccc2nc(-c3ccccc3)[nH]c2c1` the figure was -1.66; with `O=C(Nc1ccc(O)c(-c2nc3ccccc3s2)c1)C(c1ccccc1)c1ccccc1`, -2.45. With `CCOc1ccc(-c2cc(O)cc3sc(=O)oc23)cc1` the figure was -1.8.

Turning to `Cc1ccc2nc(C3=C(O)CN(c4cc(Cl)ccc4C)C3=N)[nH]c2c1`, the z-score is -2.12. The result for `CCOC(=O)c1sc(NC(=O)c2cc3ccccc3o2)c(C(=O)OCC)c1C` reads -1.55; that for `N#Cc1c(-c2ccccc2)nc(SCCCCOc2ccc(Cl)cc2)[nH]c1=O`, 4.75 (active). `CCCc1nc2sc3c(OCC)ncnc3c2c2c1COC(C)(C)C2`: the z-score is 0.03. With `COc1ccc(C2CC(=O)c3cc(-c4nc(-c5ccc(F)cc5)cs4)c(=O)[nH]c3C2)cc1` (stereo not given) the figure was -1.13; with `CCOC(=O)CNC(=O)N1CCCC1c1ccco1` (stereo not given), -1.79.

Regarding `S=C(Nc1cccnc1)N1CCCN(Cc2ccc(Cl)cc2Cl)CC1`, the z-score is 12 (active). The result for `CCOC(=O)c1cn(-c2cccc(F)c2)nn1` reads -1.61; that for `Nc1ncnc2nc(SCC(=O)NCc3ccco3)[nH]c12`, -1.28; that for `CC(C)CNc1cc(N2CCN(C)CC2)c2noc3c2c1C(=O)c1ccccc1-3`, -2.89. The result for `CCC1(C)Cc2ccccc2-c2[nH]c(=O)n(-c3ccccc3)c(=O)c21` (stereo not given) reads -2.42; that for `COc1cccc(-c2cn3nc(C)sc3n2)c1`, -1.51. The result for `CCOC(=O)C1=C(C)NC2=C(C(=O)CC(c3cccs3)C2)C1c1cc(Br)ccc1F` (stereo not given) reads -0.66.

For `C#CCSc1nc2c(c(=O)[nH]1)C(c1ccc(O)c(O)c1)CC(=O)N2` (stereo not given), the z-score was 19 (active). `Cn1c(=O)n(C)c2cc(S(=O)(=O)Nc3ccc(F)cc3)ccc21`: the z-score is -0.14.

For the compound `COCCCn1c(SC2CCOC2=O)nc2c(sc3ccccc32)c1=O` (stereo not given), the z-score was -3.05. With `COc1ccc2cc3c(N)nn(C(=O)Cn4c(=O)oc5ccccc54)c3nc2c1` the figure was -0.84. The result for `N#Cc1c(N)nc2c(c1-c1ccco1)CCCC2` reads 19.4 (active); that for `Clc1ccc(C=NCc2cccnc2)c(Cl)c1`, 0.36.

Regarding `Cc1ccccc1NC(=O)NCc1ccco1`, the z-score was -0.44. With `Cc1nc2c3ccccc3n3c(CCCC(=O)N4CCC(C(N)=O)CC4)nnc3n2n1` the figure was 0.97.

For `COc1ccc(-c2csc(-c3cc4c([nH]c3=O)CC(c3ccco3)CC4=O)n2)cc1F` (stereo not given), the z-score is 12.9 (active). The result for `COc1cccc(OCC(O)Cn2c[n+](C)c3cc(C)c(C)cc32)c1` (stereo not given) reads 0.54; that for `N#Cc1c(-c2ccco2)cc(-c2ccc(Br)cc2)nc1N`, -0.1. With `Cc1ccc2oc(-c3ccc(C)c(N)c3)nc2c1`, the z-score is -1.15.
